AGP1-GFP MLPCN = modulators of TOR pathway AGP1-GFP in S. cerevisiae; hit rate 0.02% among 320,000; GFP response vs DMSO, % at 10 µM; AID 2066; S. cerevisiae AGP1-GFP multiplex flow cytometry, 3 h; GFP as percent of DMSO wells;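 active = GFP response relative to DMSO above a set limit, near screen average plus 3 SD, cut at about 150% in these data; inconclusive = fewer than 70 cells counted for the yeast strain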;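 also: median GFP channel fluorescence of the gated AGP1 strain per well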
LAP4 TOR yeast = modulators of TOR pathway LAP4-GFP in S. cerevisiae | hit rate 0.34% among 320,000 | GFP response vs DMSO, % at 10 µM | S. cerevisiae LAP4-GFP multiplex, flow cytometry GFP, 3 h; median GFP as percent of DMSO wells;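 active = GFP response vs DMSO above a set limit, about the screen mean plus 3 SD, cut at about 150% in these data; inconclusive = under 70 cell events counted for the yeast strain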
VLA-4 inh = inhibition in a human VLA-4 binding assay; P13612; VLA-4 expressing cells, ligand binding flow cytometry; inhibition, % (about 7 µM as worked out from the volumes in the protocol); hit rate 0.2% among 330,000; AID 2557; in the data active = inhibition above about 50%
Target sequence (P13612 whole entry, looked up): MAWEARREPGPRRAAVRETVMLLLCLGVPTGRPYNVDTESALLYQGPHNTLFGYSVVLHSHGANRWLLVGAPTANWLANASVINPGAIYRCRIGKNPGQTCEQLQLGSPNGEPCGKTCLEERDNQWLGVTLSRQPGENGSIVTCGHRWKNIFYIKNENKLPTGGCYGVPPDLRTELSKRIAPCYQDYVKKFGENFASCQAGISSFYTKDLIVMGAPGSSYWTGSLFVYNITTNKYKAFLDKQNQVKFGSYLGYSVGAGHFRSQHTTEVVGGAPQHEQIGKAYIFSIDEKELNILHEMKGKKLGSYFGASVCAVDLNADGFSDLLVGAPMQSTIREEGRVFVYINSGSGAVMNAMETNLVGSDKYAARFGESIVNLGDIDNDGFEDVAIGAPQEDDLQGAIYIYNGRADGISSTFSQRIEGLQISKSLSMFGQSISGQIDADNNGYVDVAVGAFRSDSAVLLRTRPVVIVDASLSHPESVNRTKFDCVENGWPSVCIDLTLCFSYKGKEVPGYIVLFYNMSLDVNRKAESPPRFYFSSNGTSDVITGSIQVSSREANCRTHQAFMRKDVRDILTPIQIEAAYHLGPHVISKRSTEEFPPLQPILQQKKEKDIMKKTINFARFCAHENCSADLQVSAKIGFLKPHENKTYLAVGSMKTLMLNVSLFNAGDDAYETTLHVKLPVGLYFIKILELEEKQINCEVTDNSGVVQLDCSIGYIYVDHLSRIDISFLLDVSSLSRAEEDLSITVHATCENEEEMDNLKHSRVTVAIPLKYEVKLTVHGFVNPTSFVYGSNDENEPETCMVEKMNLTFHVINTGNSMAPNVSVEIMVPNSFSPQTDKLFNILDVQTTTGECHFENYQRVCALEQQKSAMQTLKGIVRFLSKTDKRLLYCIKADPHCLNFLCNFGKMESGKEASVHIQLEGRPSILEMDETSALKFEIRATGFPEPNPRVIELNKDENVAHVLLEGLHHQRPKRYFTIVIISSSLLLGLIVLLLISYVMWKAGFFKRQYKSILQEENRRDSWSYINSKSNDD
RPL19A-GFP yeast = yeast TOR pathway RPL19A-GFP modulation; S. cerevisiae RPL19A-GFP strain, flow cytometry, 3 h; active compounds read low; percent response vs DMSO, % at 10 µM; hit rate 0.3% among 330,000;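 active = percent response vs DMSO below 50%; inconclusive = fewer than 70 events counted for the yeast strain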;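 also: median channel GFP fluorescence of the barcoded RPL19A-GFP strain; lower means less RPL19A-GFP as with rapamycin TOR inhibition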
CIT2-GFP yeast = modulators of TOR pathway CIT2-GFP in S. cerevisiae. GFP response vs DMSO, % at 10 µM. hit rate 0.065% among 320,000. AID 2029. S. cerevisiae CIT2-GFP strain, flow cytometry, 3 h; 100 means same as DMSO wells;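 active = GFP response relative to DMSO above a set limit, near the screen mean plus 3 SD, cut at about 150% in these data; inconclusive = Fewer than 70 cells measured for a yeast strain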;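 also: ratio of well median GFP fluorescence to mean of DMSO wells on the plate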
MEP2-GFP yeast = yeast TOR pathway MEP2-GFP modulation | S. cerevisiae MEP2-GFP strain, flow cytometry GFP, 3 h; 100% = DMSO control level | GFP response vs DMSO, % at 10 µM | hit rate 0.51% among 330,000 | AID 2016;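 active = GFP response versus DMSO above a set limit, roughly screen mean plus 3 SD, cut at about 180% in these data; inconclusive = fewer than 70 cells counted for a yeast strain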;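 also: median GFP fluorescence of the barcode-gated MEP2-GFP cells per well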
Of the large screens only hits and unclear results are named; the others gave an inactive call; [ ] = dose if it differs, or a comment. In the library only some 1.1% were active in any assay of this set; here they are far more common.

O=C(c1ccco1)N1CCN(Cc2cc(=O)c(OCc3ccc(F)cc3)co2)CC1	none
CSc1cccc(NC(=S)NN(C)C)c1	none
O=C(CSc1cn[nH]n1)Nc1ccc(Cl)cc1Cl	AGP1-GFP MLPCN inconclusive, CIT2-GFP yeast inconclusive, MEP2-GFP yeast 239[may fluoresce violet]
CCCCNC(=O)c1ccc2c(SCC(=O)O)c3c(nc2c1)CCCC3	MEP2-GFP yeast 185
COc1ccc(OC)c(N=c2ssnc2Cl)c1	none
Cc1csc2c(=O)sc(NC(=O)c3ccco3)nc12	none
Cc1[nH]c2c(C)cccc2c1CN1CCC(CO)(Cc2ccccc2)CC1	none
O=S(=O)(c1cccc(Br)c1)N1CCN(c2ccnc3cc(Cl)ccc23)CC1	CIT2-GFP yeast 174[may fluoresce green]
CN1CCN(C(=O)/C(=C\c2cccs2)NC(=O)c2ccccc2)CC1	none
CCN(CC)c1ccc(/C=C/C(=O)C2C(=O)C=C(C)OC2=O)cc1 (centres undefined)	LAP4 TOR yeast 429[may fluoresce violet], CIT2-GFP yeast inconclusive, MEP2-GFP yeast 462[may fluoresce violet]
ClCc1cc2ccccc2nc1Cl	none
C=CC[N@@+]12CC[C@]34c5ccccc5N5/C=C6\C7N(/C=C(\C53)[C@@H](C[C@@H]41)/C(=C/CO)C2)c1ccccc1[C@@]71CC[N@@+]2(CC=C)C/C(=C\CO)[C@@H]6C[C@@H]12 (some centres undefined)	none
Cc1cccc(CNC(=O)CCn2ccc3cc(S(=O)(=O)N4CCCC4)ccc32)c1	AGP1-GFP MLPCN inconclusive, RPL19A-GFP yeast 17.5[may fluoresce violet], CIT2-GFP yeast inconclusive
CCOc1ccc(N(CC(=O)Nc2ccc(C)cc2)S(=O)(=O)c2c(C)[nH]c(=O)[nH]c2=O)cc1	none
Cc1c(N2C(=O)/C(=C/c3ccccc3)SC2=S)c(=O)n(-c2ccccc2)n1C	none
CC1CCN(C(=O)COc2ncnc3ccccc23)CC1	AGP1-GFP MLPCN inconclusive, RPL19A-GFP yeast 46.4[may fluoresce violet], CIT2-GFP yeast inconclusive, MEP2-GFP yeast 288.7[may fluoresce violet]
CCCCn1c(N)c(N(CC(C)C)C(=O)c2ccc(OCC3CCCO3)cc2)c(=O)[nH]c1=O (centres undefined)	none
Cc1ccc2nc(NC(=O)c3ccco3)sc2c1	none
Cc1cc(=O)oc2cc(NS(=O)(=O)c3ccc(F)cc3)ccc12	none
O=C1C(Cl)=C(NCC2CCCO2)C(=O)N1c1ccccc1 (centres undefined)	none
Cc1ccc(OCc2ccc(C(=O)Nc3nccs3)o2)cc1C	AGP1-GFP MLPCN inconclusive, RPL19A-GFP yeast 15[may fluoresce violet], CIT2-GFP yeast inconclusive, MEP2-GFP yeast 255[may fluoresce violet]
CC(=O)Nc1ccc2nc(-c3cccs3)[nH]c2c1	VLA-4 inh 94
Cc1ccc2cc(CCl)c(Cl)nc2c1	AGP1-GFP MLPCN inconclusive, RPL19A-GFP yeast 36[may fluoresce violet], CIT2-GFP yeast inconclusive, MEP2-GFP yeast 791[may fluoresce violet]
CC(C)NS(=O)(=O)c1ccc(NCCCn2ccnc2)c([N+](=O)[O-])c1	none
CCn1cc([N+](=O)[O-])c(=O)c2cc(F)c(N3CCOCC3)cc21	AGP1-GFP MLPCN inconclusive, CIT2-GFP yeast inconclusive, MEP2-GFP yeast 254.9[may fluoresce violet]
Cc1ccc(C)c(NS(=O)(=O)c2cc3c4c(c2)CC(=O)N4CCC3)c1	none
CC(NC(=O)C1CCC(CNS(=O)(=O)c2ccccc2)CC1)c1ccccc1 (centres undefined)	MEP2-GFP yeast 311
CSc1nc2ccc(S(=O)(=O)N3CCCC3)cc2s1	LAP4 TOR yeast 177
COc1ccccc1-c1coc2c(CN3CCN(C)CC3)c(O)ccc2c1=O	none
Cc1c(C)c2ccc(OCC(=O)NCCN3CCOCC3)c(C)c2oc1=O	none
CSc1cccc(NC(=S)Nc2ccc(F)cc2)c1	MEP2-GFP yeast 576[may fluoresce violet] (no result: AGP1-GFP MLPCN, LAP4 TOR yeast, CIT2-GFP yeast)
CCC(C)c1ccc(NC(=O)C2=CC=CN3CCS(=O)(=O)N=C23)cc1 (centres undefined)	none
CC(C)(C)Nc1nc(-c2ccc3c(c2)CCN3C(=O)C2CC2)cs1	none
O=c1[nH]c2c(=O)[nH]cnc2nc1-c1ccccc1	MEP2-GFP yeast 204 (no result: AGP1-GFP MLPCN, LAP4 TOR yeast, CIT2-GFP yeast)
COc1ccccc1NC(=O)CSc1nn2c(=O)c(C)nnc2s1	none
CCCN1CCN(S(=O)(=O)c2ccc3c(c2)CCC(=O)N3)CC1	none
N=c1oc2cc(O)ccc2cc1C(=O)Nc1ccc(F)cc1	RPL19A-GFP yeast 41[may fluoresce violet], CIT2-GFP yeast inconclusive, MEP2-GFP yeast 836[may fluoresce violet]
CCn1c(=N)n(CC(=O)c2ccc(Cl)c(Cl)c2)c2ccccc21	none
Cc1csc2c(=O)sc(NC(=O)c3cccs3)nc12	RPL19A-GFP yeast 48[may fluoresce violet], CIT2-GFP yeast inconclusive, MEP2-GFP yeast 596[may fluoresce violet]
COC(=O)c1sccc1NC(=O)Nc1ccccc1F	none
Nc1ncnc2c1ncn2[C@@H]1O[C@H](CNCc2ccc(OCC(=O)Nc3nccs3)cc2)[C@@H](O)[C@H]1O	none
CCCCOc1ccccc1Cn1c(=O)oc2ccccc21	CIT2-GFP yeast inconclusive, MEP2-GFP yeast 177.7[may fluoresce violet] (no result: AGP1-GFP MLPCN)
N=c1c(C(=O)NCCN2CCOCC2)cc2c(=O)n3ccccc3nc2n1Cc1ccc(F)cc1	RPL19A-GFP yeast 28[may fluoresce violet], CIT2-GFP yeast inconclusive
COCc1cc(C)n(CC(=O)Nc2ccccc2OC)c(=O)c1C#N	AGP1-GFP MLPCN inconclusive, RPL19A-GFP yeast 48[may fluoresce violet], CIT2-GFP yeast inconclusive, MEP2-GFP yeast 571[may fluoresce violet]
C[C@H](CO)N1C[C@H](C)[C@@H](CN(C)S(=O)(=O)c2ccc(F)cc2)Oc2ccc(NS(=O)(=O)c3ccccc3)cc2C1=O	none
O=C(NC1CCC(CC2CCC(NC(=O)C(Cl)Cl)CC2)CC1)C(Cl)Cl (centres undefined)	none
CCc1cc(/C(Cc2csc(C)n2)=N/O)c(O)cc1O	RPL19A-GFP yeast 44[may fluoresce violet], CIT2-GFP yeast inconclusive, MEP2-GFP yeast 209[may fluoresce violet] (no result: AGP1-GFP MLPCN)
CC(C)[C@H](NC(=O)c1ccco1)C(=O)OCC(=O)Nc1ccc(Cl)c(S(=O)(=O)N(C)C)c1	AGP1-GFP MLPCN inconclusive, RPL19A-GFP yeast 21[may fluoresce violet], CIT2-GFP yeast inconclusive, MEP2-GFP yeast 178[may fluoresce violet]
CC(C)(C)OC(=O)C[C@@H]1C/C=C\C[C@@H](CC(=O)NCCO)C(=O)N2CCC[C@H]2COC1=O	none
CCOC(=O)N1CCN(c2cc(=O)n(C3CCCCC3)c(=O)[nH]2)CC1	AGP1-GFP MLPCN inconclusive, CIT2-GFP yeast inconclusive, MEP2-GFP yeast 266[may fluoresce violet]
CCCCC1(C)OC(=O)C(=Cc2ccc(-c3ccc(Cl)c(C(=O)O)c3)o2)C(=O)O1 (centres undefined)	none
CNC(=O)c1[nH]cnc1C(=O)Nc1ccccn1	AGP1-GFP MLPCN 154[may fluoresce green], LAP4 TOR yeast 430[may fluoresce green], CIT2-GFP yeast 435[may fluoresce green], MEP2-GFP yeast 622[may fluoresce green]
COc1cc2c(-c3ccccc3)c(C)oc2cc1/C=N/NC(N)=S	none
CNc1cc(CSC)nc(SCc2ccc(Cl)cc2Cl)n1	LAP4 TOR yeast 164.3
C[C@@H]1COC(=O)[C@H](NC(=O)OCC2c3ccccc3-c3ccccc32)C/C=C\C[C@@H](CC(=O)N[C@H](CO)Cc2ccccc2)C(=O)N1	none

From PubChem BioAssay
